Measured values as given in PMC7862700, “An all-to-all approach to the identification of sequence-specific readers for epigenetic DNA modifications on cytosine”.

Tests used:
Assay in all cases: DAPPL (digital affinity profiling via proximity ligation, sequencing); 10 mM Tris-HCl pH 7.5, 50 mM NaCl, 1 mM DTT, 4% glycerol, room temperature, 30 min; GST-TFs on glutathione beads, 16-mer random dsDNA library, 0.1% formaldehyde crosslink after washing; high values mean tight binding
FEV = target: T1, FEV (Homo sapiens, UniProt Q99581 1-238); settings: protein: recombinant; tags: N-terminal GST; dsDNA, one strand shown
T1 sequence: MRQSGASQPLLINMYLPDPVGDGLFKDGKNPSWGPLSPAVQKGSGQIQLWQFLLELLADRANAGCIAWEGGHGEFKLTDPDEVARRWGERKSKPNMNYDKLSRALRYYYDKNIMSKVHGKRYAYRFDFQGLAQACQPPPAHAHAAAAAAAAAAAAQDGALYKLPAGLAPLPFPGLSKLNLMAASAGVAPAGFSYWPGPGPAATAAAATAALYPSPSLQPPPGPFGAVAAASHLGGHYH
Outline: (§1)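 Sequencing on an Illumina NextSeq500 followed washing, crosslinking with 0.1% formaldehyde, proximity ligation (BsaI/T4 ligase, 1 h, 37 °C) and PCR amplification of pools that had been incubated for 30 min at room temperature with 200 nmole of a random double-stranded 16-mer DNA library in Tris/NaCl/DTT/glycerol buffer. Each pool held DNA-barcoded human transcription factors, expressed in yeast as GST fusions and captured on glutathione beads, plus a tag-only sample. Binding signal is a hexamer's read frequency for a factor divided by its frequency in the tag-only sample.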

ETV5 = ETV5 (Homo sapiens, UniProt P41161 1-510); settings: protein: recombinant; tags: N-terminal GST; dsDNA, one strand shown
Outline: as §1

HSF1 = HSF1 (Homo sapiens, UniProt Q00613 1-529); settings: protein: recombinant; tags: N-terminal GST; chain copies: 3; dsDNA, one strand shown
Outline: as §1

SPIC = target: T2, SPIC (Homo sapiens, UniProt Q8N5J4 1-248); settings: protein: recombinant; tags: N-terminal GST; dsDNA, one strand shown
T2 sequence: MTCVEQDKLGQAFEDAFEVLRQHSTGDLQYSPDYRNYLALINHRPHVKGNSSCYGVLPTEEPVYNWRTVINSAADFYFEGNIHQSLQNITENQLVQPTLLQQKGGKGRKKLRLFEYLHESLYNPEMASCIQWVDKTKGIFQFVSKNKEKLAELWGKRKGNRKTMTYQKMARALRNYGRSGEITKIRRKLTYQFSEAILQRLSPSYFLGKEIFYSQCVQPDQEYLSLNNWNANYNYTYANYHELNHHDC
Outline: as §1

ELF4 = ELF4 (Homo sapiens, UniProt Q99607 1-663); settings: protein: recombinant; tags: N-terminal GST; dsDNA, one strand shown
Outline: as §1

ELK4 = target: T3, ELK4 (Homo sapiens, UniProt P28324-2 1-405); settings: protein: recombinant; tags: N-terminal GST; dsDNA, one strand shown
T3 sequence: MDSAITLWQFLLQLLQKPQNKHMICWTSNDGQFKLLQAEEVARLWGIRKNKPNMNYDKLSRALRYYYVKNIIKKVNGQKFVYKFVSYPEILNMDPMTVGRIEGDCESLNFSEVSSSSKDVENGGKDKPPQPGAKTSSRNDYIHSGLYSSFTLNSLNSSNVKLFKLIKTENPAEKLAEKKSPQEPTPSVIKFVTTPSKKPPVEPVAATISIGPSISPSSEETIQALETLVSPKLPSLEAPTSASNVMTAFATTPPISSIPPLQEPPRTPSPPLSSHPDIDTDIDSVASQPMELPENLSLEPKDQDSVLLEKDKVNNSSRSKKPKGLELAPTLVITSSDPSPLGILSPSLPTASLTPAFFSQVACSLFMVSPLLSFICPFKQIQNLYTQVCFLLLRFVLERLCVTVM
Outline: as §1

ETV2 = target: T4, ETV2 (Homo sapiens, UniProt O00321 1-342); settings: protein: recombinant; tags: N-terminal GST; dsDNA, one strand shown
T4 sequence: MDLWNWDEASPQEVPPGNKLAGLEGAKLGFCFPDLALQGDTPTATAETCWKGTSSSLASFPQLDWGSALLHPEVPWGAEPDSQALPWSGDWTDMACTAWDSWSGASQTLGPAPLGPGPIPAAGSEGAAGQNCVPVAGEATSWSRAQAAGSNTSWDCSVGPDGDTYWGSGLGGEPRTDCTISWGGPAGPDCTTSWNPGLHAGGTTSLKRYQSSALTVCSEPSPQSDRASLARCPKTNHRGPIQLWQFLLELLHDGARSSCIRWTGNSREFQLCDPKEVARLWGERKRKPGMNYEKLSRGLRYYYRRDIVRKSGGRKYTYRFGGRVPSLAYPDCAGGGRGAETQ
Outline: as §1

ELF3 = target: T5, ELF3 (Homo sapiens, UniProt P78545 1-371); settings: protein: recombinant; tags: N-terminal GST; dsDNA, one strand shown
T5 sequence: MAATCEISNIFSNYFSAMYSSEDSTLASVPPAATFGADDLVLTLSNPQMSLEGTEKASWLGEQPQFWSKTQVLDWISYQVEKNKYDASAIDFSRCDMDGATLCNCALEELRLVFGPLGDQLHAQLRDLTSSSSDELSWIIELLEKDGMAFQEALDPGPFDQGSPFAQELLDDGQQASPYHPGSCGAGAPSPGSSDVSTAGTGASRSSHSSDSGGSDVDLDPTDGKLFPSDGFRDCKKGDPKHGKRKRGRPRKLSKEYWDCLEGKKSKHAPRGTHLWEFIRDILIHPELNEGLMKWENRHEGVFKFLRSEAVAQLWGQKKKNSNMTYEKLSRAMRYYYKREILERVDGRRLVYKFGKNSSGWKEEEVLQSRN
Outline: as §1

CRX = CRX (Homo sapiens, UniProt O43186 1-299); settings: protein: recombinant; tags: N-terminal GST; dsDNA, one strand shown
Outline: as §1

ETV1 = ETV1 (Homo sapiens, UniProt P50549 1-477); settings: protein: recombinant; tags: N-terminal GST; dsDNA, one strand shown
Outline: as §1

HSF1, sequence (Q00613 whole entry): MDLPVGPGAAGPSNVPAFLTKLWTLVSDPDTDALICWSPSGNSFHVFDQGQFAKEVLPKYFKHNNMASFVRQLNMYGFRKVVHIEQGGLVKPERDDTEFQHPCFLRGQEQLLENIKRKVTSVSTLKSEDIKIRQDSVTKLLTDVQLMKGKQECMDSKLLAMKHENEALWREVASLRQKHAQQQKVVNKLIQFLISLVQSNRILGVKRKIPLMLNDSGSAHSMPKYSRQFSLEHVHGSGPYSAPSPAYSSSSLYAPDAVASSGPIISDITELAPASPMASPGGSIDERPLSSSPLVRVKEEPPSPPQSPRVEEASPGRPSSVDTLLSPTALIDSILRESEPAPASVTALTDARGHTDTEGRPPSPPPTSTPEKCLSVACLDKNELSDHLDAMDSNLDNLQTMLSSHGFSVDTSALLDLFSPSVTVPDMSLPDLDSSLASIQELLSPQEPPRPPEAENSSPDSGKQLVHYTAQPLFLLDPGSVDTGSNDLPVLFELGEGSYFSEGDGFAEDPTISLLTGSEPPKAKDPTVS
CRX, sequence (O43186 whole entry): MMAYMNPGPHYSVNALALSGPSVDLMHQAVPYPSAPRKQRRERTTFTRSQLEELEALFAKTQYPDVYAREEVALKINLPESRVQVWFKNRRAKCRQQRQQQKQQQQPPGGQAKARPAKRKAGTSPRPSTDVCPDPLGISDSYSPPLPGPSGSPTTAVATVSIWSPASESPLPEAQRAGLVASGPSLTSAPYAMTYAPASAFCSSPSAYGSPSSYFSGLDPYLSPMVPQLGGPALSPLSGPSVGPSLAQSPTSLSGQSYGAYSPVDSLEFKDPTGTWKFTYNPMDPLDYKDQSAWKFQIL
ETV1, sequence (P50549 whole entry): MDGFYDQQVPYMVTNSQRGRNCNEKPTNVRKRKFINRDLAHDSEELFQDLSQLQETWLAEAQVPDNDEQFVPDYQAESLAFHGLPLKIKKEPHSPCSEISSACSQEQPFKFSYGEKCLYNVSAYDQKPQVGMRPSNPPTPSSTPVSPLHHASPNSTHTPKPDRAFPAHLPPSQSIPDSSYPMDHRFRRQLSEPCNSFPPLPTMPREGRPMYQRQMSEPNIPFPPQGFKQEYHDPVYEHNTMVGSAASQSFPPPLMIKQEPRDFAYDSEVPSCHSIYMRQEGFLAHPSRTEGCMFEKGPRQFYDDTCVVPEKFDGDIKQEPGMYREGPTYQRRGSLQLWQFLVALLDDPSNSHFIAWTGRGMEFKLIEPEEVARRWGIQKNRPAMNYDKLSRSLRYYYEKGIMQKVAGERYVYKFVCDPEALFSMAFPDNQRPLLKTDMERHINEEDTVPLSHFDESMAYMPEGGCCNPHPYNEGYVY
ELF4, sequence (Q99607 whole entry): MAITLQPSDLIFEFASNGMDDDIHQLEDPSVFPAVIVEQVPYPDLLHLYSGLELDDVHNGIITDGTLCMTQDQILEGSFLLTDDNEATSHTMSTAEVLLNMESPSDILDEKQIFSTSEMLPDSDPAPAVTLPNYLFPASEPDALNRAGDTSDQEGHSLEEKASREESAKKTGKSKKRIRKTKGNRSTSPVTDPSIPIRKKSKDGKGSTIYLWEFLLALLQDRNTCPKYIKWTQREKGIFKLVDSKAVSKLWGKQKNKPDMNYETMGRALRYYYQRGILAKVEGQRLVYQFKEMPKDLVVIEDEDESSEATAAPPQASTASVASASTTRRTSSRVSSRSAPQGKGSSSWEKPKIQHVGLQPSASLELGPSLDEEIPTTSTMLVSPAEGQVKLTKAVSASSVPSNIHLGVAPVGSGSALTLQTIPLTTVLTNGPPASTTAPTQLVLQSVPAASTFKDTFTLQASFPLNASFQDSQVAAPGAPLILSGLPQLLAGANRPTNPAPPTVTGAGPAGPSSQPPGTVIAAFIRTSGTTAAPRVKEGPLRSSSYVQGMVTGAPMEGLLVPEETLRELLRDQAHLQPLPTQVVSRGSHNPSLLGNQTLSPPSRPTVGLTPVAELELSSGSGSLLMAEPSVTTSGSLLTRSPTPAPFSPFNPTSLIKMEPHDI
ETV5, sequence (P41161 whole entry): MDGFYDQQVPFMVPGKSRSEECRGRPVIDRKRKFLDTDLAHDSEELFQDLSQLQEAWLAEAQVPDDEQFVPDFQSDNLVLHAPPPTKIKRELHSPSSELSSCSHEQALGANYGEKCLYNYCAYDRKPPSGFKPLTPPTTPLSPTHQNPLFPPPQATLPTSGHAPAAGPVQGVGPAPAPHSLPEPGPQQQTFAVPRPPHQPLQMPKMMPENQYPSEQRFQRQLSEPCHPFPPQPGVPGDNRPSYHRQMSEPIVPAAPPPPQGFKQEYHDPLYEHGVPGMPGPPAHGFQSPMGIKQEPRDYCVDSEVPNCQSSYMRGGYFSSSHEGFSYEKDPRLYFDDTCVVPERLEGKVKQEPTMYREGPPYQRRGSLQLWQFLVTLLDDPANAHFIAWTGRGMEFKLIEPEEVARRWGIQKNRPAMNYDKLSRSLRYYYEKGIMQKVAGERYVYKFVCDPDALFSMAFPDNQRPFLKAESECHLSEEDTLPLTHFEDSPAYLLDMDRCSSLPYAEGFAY

CTACCT
binding signal (FEV): 1.3 fold enrichment (6-mer frequency, TF over GST control) | binding signal (ETV5): 1.36 fold enrichment (6-mer frequency, TF over GST control) | binding signal (HSF1): 1.15 fold enrichment (6-mer frequency, TF over GST control) | binding signal (SPIC): 1.38 fold enrichment (6-mer frequency, TF over GST control) | binding signal (ELF4): 1.46 fold enrichment (6-mer frequency, TF over GST control) | binding signal (ELK4): 1.36 fold enrichment (6-mer frequency, TF over GST control) | binding signal (ETV2): 1.54 fold enrichment (6-mer frequency, TF over GST control) | binding signal (ELF3): 1.18 fold enrichment (6-mer frequency, TF over GST control) | binding signal (CRX): 1.23 fold enrichment (6-mer frequency, TF over GST control) | binding signal (ETV1): 1.54 fold enrichment (6-mer frequency, TF over GST control)
